The values below come from the OligoGym collection.
Further: reference of the scale not given here.

For one experiment, the target named is C6orf105. The experiment can be described thus: pooled miR-30 sensor sort-seq; sequence = guide strand. Particulars: shRNA.
TTGTAGAGAAAGAGGATCCAGA displayed a sensor-assay potency score (higher = more potent) of -0.578.

TCTTTTCAGCACATCATCCAGG yielded a sensor-assay potency score (higher = more potent) of -0.0678.

Turning to TCTCCAAGTAGGTAGATGCTGG, the sensor-assay potency score (higher = more potent) is -0.762.

On to TAAGTATCACTCTCTGTCCCTC, for which the sensor-assay potency score (higher = more potent) was -0.473.

On to TTAAGTATCACTCTCTGTCCCT, for which the sensor-assay potency score (higher = more potent) was 0.33.

With TATCACTCTCTGTCCCTCCTAC, the sensor-assay potency score (higher = more potent) came out at 0.281.

Sequence TATATTTCCACCTTGCACCATT registered a sensor-assay potency score (higher = more potent) of -0.555.

Sequence TAATTGAGGAAAGTATACCAGC had a sensor-assay potency score (higher = more potent) of -0.629.

Turning to TTAAATTTAAGTATCACTCTCT, the sensor-assay potency score (higher = more potent) is 1.11.

For TTGCATGATTCAGCCACACGGG, the sensor-assay potency score (higher = more potent) was -0.688.

Regarding TTCTTTTCAGCACATCATCCAG, the sensor-assay potency score (higher = more potent) was -1.18.

A further experiment concerns the target C6orf118. The experiment is described as above. The note with it: shRNA.
With TTTTACTAGAGATTAAAGCTGA, the sensor-assay potency score (higher = more potent) stood at 0.127.

With TACACAGGGTCTTCACTCCTGG, the sensor-assay potency score (higher = more potent) was -0.203.

For the sequence TGAAATTCCAGTATGAACCAAA, the sensor-assay potency score (higher = more potent) is -0.164.

TTCAGGTACCTGAACAGCGGGG came in with a sensor-assay potency score (higher = more potent) of -1.06.

Sequence TAGAGGTAGACGTCCTCCCGGT yielded a sensor-assay potency score (higher = more potent) of -0.61.

With TATGTTTCTCAGATGATTCTGA, the sensor-assay potency score (higher = more potent) amounted to 0.578.

TTACACAGGGTCTTCACTCCTG came in with a sensor-assay potency score (higher = more potent) of 0.491.

Regarding TTGCTTGGCGAGCACTTCCTTC, the sensor-assay potency score (higher = more potent) was -1.21.

As to TTGTATAGCTTCATGCTCTATG, the sensor-assay potency score (higher = more potent) turned out to be 0.444.

As to TCTCAGATGATTCTGATCGTTC, the sensor-assay potency score (higher = more potent) is -0.778.

For the sequence TTAAGAACTAGTATTGTTGTAA, the sensor-assay potency score (higher = more potent) was found to be 0.558.

The target in the next experiment is C6orf145. The description is as above. Particulars: shRNA.
TTACTAAACATCCCCTGCCTGT came in with a sensor-assay potency score (higher = more potent) of -0.858.

For TATGATCGTCTTCAGCAGCTTC, the sensor-assay potency score (higher = more potent) was -1.

Consider TCAATAACTATTGTTTCGGTAT, for which the sensor-assay potency score (higher = more potent) was -0.234.

In the case of TGGATTACTAAACATCCCCTGC, the sensor-assay potency score (higher = more potent) is -0.823.

TTATCTAGTCGGCAATGCCTTC displayed a sensor-assay potency score (higher = more potent) of -1.25.

TTTACATTAGCAAATGTCGGTC had a sensor-assay potency score (higher = more potent) of -0.665.

TATACTGTGGTCAATAACTATT gave a sensor-assay potency score (higher = more potent) of -1.52.

In turn, TATTTGCTAAACAAAATCCATT showed a sensor-assay potency score (higher = more potent) of -1.51.

The sequence ATTTTTTAACACCTGATCCAGA displayed a sensor-assay potency score (higher = more potent) of -0.814.

Sequence TCGTTAGTAGACACTGAGCAGA showed a sensor-assay potency score (higher = more potent) of -0.734.

The sequence TTGACTGGACTTTGAAAGCTGG gave a sensor-assay potency score (higher = more potent) of -0.406.

For a further experiment, the target named is C6orf203. The description is as above. The note with it: shRNA.
Regarding TAGAAAAATACAAGTATCGATT, the sensor-assay potency score (higher = more potent) was -1.01.

With TATTACTTTTGAGTCTTACGGA, the sensor-assay potency score (higher = more potent) is -0.0954.

As for TTATAGTTTTTGACTACAGTAG, the sensor-assay potency score (higher = more potent) is -0.647.

The sequence TTTGTAGAAAGCATCTTCCACT yielded a sensor-assay potency score (higher = more potent) of -0.297.

For the sequence TAGTTTTTGACTACAGTAGGAT, the sensor-assay potency score (higher = more potent) was -0.319.

TTACTTTTGAGTCTTACGGAAA: the sensor-assay potency score (higher = more potent) was -1.38.

Take TTTCACTTTCAGTCTTCTCTTC: the sensor-assay potency score (higher = more potent) was 0.689.
